# Assay results from PubChem BioAssay (Tox21).
# Results filed as inconclusive are left out. Unmarked numbers belong to inactive results. Active and inactive are the calls of the source. Unless noted, calls come from the whole dose curve.
# Assay: qHTS assay for small molecule disruptors of the mitochondrial membrane potential - cell viability (AID 720634);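 note: human HepG2 liver cancer cells; nearly all actives have a fitted effect of over 20% in size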
# Conditions: HepG2 viability, ATP luminescence (CellTiter-Glo), 1 h; series mostly up to 83.2 µM; activity change, negative = cytotoxicity: at the top concentration
# Method in brief: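 HepG2, 1 hr compound, 37 C. ATP luminescence via CellTiter-Glo, 30 min RT, same well as m-MPI.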
# % is set by controls: 0 for no effect and ±100 for the full control effect.
Compound,"activity change, negative = cytotoxicity",outcome
CCOC(=O)C(C)(C)C,6.66% [at 95.3 µM],
CCCCC(CC)C(=O)OC(C)C (centres undefined),-8.65%,
CCCCC[Si](OCC)(OCC)OCC,-22.4%,
C[CH2][Ge]([Cl])([CH2]C)[CH2]C,8.16% [at 95.3 µM],
Cc1nc([N+](=O)[O-])cn1-c1ccc([N+](=O)[O-])cc1,7.37%,
Cc1cccc(Nc2ccncc2S(=O)(=O)NC(=O)NC(C)C)c1,49% [at 39.1 µM],
N#CCCOCCOCCC#N,18.2%,
CC(C)COC(=O)CCCCC(=O)OCC(C)C,6.95%,
CCc1nccnc1C,8.68%,
Cc1ncc([N+](=O)[O-])n1CC(O)CCl (centres undefined),2.95% [at 39.1 µM],
COc1cccc2sc(N)nc12,-24.7% [at 95.3 µM],
C[C@H](CCC(=O)O)[C@H]1CC[C@H]2[C@@H]3[C@H](O)C[C@@H]4C[C@H](O)CC[C@]4(C)[C@H]3C[C@H](O)[C@]12C,,inactive
NCCc1ccn[nH]1,-12.2% [at 39.1 µM],
O=P(O)(O)OCC(O)CO (centres undefined),-2.31%,
CCC1Nc2cc(Cl)c(S(N)(=O)=O)cc2S(=O)(=O)N1 (centres undefined),4.06%,
O=C(/C=C/c1ccccc1)NCCO,-5.84%,

Compound,"activity change, negative = cytotoxicity",outcome
CCC(C)N (centres undefined),6.64%,
CNC(=O)C(c1ccccc1)c1ccccc1,4.29%,
CCCOCCOCCOCCO,11.8%,
O=[Si]=O,11.3%,
C=CCOc1c(Br)cc(C(C)(C)c2cc(Br)c(OCC=C)c(Br)c2)cc1Br,-11.7%,
CCC(C)(CCC(C)C)C(=O)[O-].CCC(C)(CCC(C)C)C(=O)[O-].[Zn+2] (centres undefined),1.04%,
CC(=O)OCC(=O)[C@@]1(O)[C@H](OC(C)=O)C[C@H]2[C@@H]3CCC4=CC(=O)C=C[C@]4(C)[C@@]3(F)[C@@H](O)C[C@@]21C,8.27%,
CC(C)COC(=O)COc1ccc(Cl)cc1Cl,5%,
CC(=O)c1ccc(OCC(=O)N2CCCCC2)cc1,-11.7%,
CN=C(NC#N)NCCSCc1csc(N=C(N)N)n1,2.09%,
C[Si]1(C)N[Si](C)(C)N[Si](C)(C)N1,-3.79%,
Cc1ccccc1C,-5.84% [at 95.3 µM],
O=c1cc(O)c(Cl)c[nH]1,-2.66%,
CCC(CO)CO,14.3%,
COC(/C=C(\C)CCC=C(C)C)OC,-12.6%,
CC(C)(CO)[C@@H](O)C(=O)NCCCO,12.1%,

# Assay: qHTS assay for small molecule disruptors of the mitochondrial membrane potential (AID 720635; active = well fitted inhibition curve with a large enough effect in the signal ratio in the repeat runs; the % refers to the signal ratio; note: potency is the fitted concentration of half-maximal effect)
# Conditions: HepG2 mitochondrial membrane potential, Mito-MPS dye ratio; series mostly up to 83.2 µM; ratio activity, negative = MMP loss: at the top concentration
# Method in brief: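 HepG2 cells (2,000/well) attached overnight at 37C, then took compound for 1 hr at 37C, 5% CO2. Mito-MPS dye was added for 30 min; fluorescence was read at 490/535 nm (monomers) and 540/590 nm (aggregates).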
Compound,"ratio activity, negative = MMP loss",Potency
CCOC(=O)C(C)(C)C,16.8% [at 95.3 µM],
CCCCC[Si](OCC)(OCC)OCC,,48.6 µM (active)
CCCCC(=O)N(C)C,2.03%,
Cc1nc([N+](=O)[O-])cn1-c1ccc([N+](=O)[O-])cc1,19%,
Cc1cccc(Nc2ccncc2S(=O)(=O)NC(=O)NC(C)C)c1,-26.9% [at 39.1 µM],
COc1cccc2sc(N)nc12,,43.5 µM (active)
C[C@H](CCC(=O)O)[C@H]1CC[C@H]2[C@@H]3[C@H](O)C[C@@H]4C[C@H](O)CC[C@]4(C)[C@H]3C[C@H](O)[C@]12C,21.7%,
NCCc1ccn[nH]1,-5.4% [at 39.1 µM],
O=P(O)(O)OCC(O)CO (centres undefined),-3.43%,
O=C(/C=C/c1ccccc1)NCCO,-29.4%,
CCC(C)N (centres undefined),-6.39%,
O=[Si]=O,-10.2%,
C=CCOc1c(Br)cc(C(C)(C)c2cc(Br)c(OCC=C)c(Br)c2)cc1Br,22.1%,
CCCCOC(=O)[C@@H](C)Oc1ccc(Oc2ccc(C(F)(F)F)cn2)cc1,-19.9% [at 95.3 µM],
CC(C)COC(=O)COc1ccc(Cl)cc1Cl,10.8%,
CC(=O)c1ccc(OCC(=O)N2CCCCC2)cc1,7.38%,
CN=C(NC#N)NCCSCc1csc(N=C(N)N)n1,5.31%,
C[Si]1(C)N[Si](C)(C)N[Si](C)(C)N1,,27.3 µM (active)
Cc1ccccc1C,14.5% [at 95.3 µM],
O=c1cc(O)c(Cl)c[nH]1,12.9%,
COC(/C=C(\C)CCC=C(C)C)OC,-11.9%,
CC(C)(CO)[C@@H](O)C(=O)NCCCO,-10.7%,
